This is part of a sample that, as a whole, favours compounds with a hit. Of some 83,000 tested, about 20% had one in any assay.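 Note: values are percent growth. 100 is the growth of untreated cells, values between 100 and 0 indicate rising inhibition; between -100 and 0 indicates cell death.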 Unmarked numbers belong to inactive results. Calls of active or inactive are those of the source. Rule for the calls: active = growth percent below 10; inactive = the rest.
Legend:
Test in all cases: NCI-60 one-dose screen, 48 h (100 = growth as untreated, 0 = no growth, -100 = all killed)
Details in all cases: 10 µM
EKVX NSCLC = test system: EKVX NSCLC
SN12C renal = test system: SN12C renal
UO-31 renal = test system: UO-31 renal
TK-10 renal = test system: TK-10 renal
ACHN renal = test system: ACHN renal
CAKI-1 renal = test system: CAKI-1 renal
A498 renal = test system: A498 renal
CCRF-CEM leukemia = test system: CCRF-CEM leukemia
MOLT-4 leukemia = test system: MOLT-4 leukemia
SR leukemia = test system: SR leukemia

SMILES | growth (EKVX NSCLC) | growth (SN12C renal) | growth (UO-31 renal) | growth (TK-10 renal) | growth (ACHN renal) | growth (CAKI-1 renal) | growth (A498 renal) | growth (CCRF-CEM leukemia) | growth (MOLT-4 leukemia) | growth (SR leukemia)
O=C(Nc1ccncc1)C(=O)c1cn(S(=O)(=O)c2cc(Cl)cc(Cl)c2)c2ccccc12 | 52.3% | 73.5% | 75.2% | 73.1% | 68.4% | 54.5% | 63.1% | 67.9% | 73% | 38%
Nc1ccc2cc(S(=O)(=O)O)cc(O)c2c1N=Nc1ccc(F)cc1 | 107% | 112% | 51.3% | 123% | 99.7% | 108% | 129% | 106% | 99.8% | –
COc1ccc2c(c1)sc1nc(-c3ccccc3)c(-c3cccnc3)n12 | 83% | 98.2% | 95.2% | 116% | 97.7% | 81.2% | 58.4% | 93.1% | 86.6% | 86.6%
CN(C)CC(O)c1ccc2cc(Br)c3ccccc3c2c1 (stereo not drawn) | 58.5% | 53.9% | 57.6% | 81.8% | 17.2% | 73.1% | 23.9% | 57.9% | 31% | 4.67% (active)
CCN(CC)CCCOCCCNc1cc(OC)cc2cccnc12 | 96.4% | 87.7% | 95.7% | 137% | 97.5% | 103% | 72% | 90.9% | 105% | –
COc1ccc(NC(=O)CSc2nc3ccccc3c(=O)n2CCc2ccccc2)cc1 | 75.2% | 79% | 90.2% | 109% | 93.4% | 87.5% | 101% | – | – | –
CCN(CC)CCNc1ccc(CO)c2oc3cc(Cl)ccc3c(=O)c12 | 88.7% | 76.3% | 54.4% | 82.7% | 60.9% | 87.3% | 50.9% | 66.6% | 62.3% | 50.1%
COc1cc(NC(=O)CSc2nc3ccccc3c(=O)n2CCc2ccccc2)cc(OC)c1OC | 65.3% | 25.9% | -63.2% (active) | -2.38% (active) | -41.6% (active) | 45.4% | -21.8% (active) | – | – | –
COc1ccc2nc3cc(Cl)ccc3c(NCCNCC(C)O)c2c1 (stereo not drawn) | 38.1% | 27.3% | 32.4% | -15.6% (active) | 22.6% | 47.6% | 37% | 19.3% | 11.7% | –
CCCCCCCCN(CCCCCCCC)CCCCCCCCCN1CCCc2cc(OC)ccc21 | 81.5% | 82.7% | 80.4% | 117% | 96.5% | 99.3% | 96% | 85.8% | 85.8% | –
Cc1cc2ccccc2nc1-c1ccccc1F | 107% | 110% | 97.3% | 130% | 112% | 99% | 96.2% | 96.9% | 111% | 110%
COC(=O)c1c(-c2ccccc2)csc1NC(=O)c1c(-c2ccccc2)noc1C | 58.7% | 44.8% | 26% | 55.9% | 31.5% | 6.32% (active) | 67.8% | 35% | 15.9% | -17.2% (active)
COc1ccc(N2C(=O)C3c4[nH]c5ccc(OCc6ccccc6)cc5c4C4CCC(C(C)C)CC4C3C2=O)cc1 (stereo not drawn) | 115% | 103% | 91.7% | 116% | 3.44% (active) | 94% | 105% | 71.9% | 30.8% | 64.6%
Cc1occc1-c1nnc(SCC(=O)c2ccc(NC(=O)CC(C)C)cc2)o1 | 103% | 107% | 93.7% | 123% | 109% | 84.1% | 118% | 93.4% | 100% | –
CC(C)(C)NC/C(=C\c1ccccc1)C(=O)c1ccccc1 | 24.7% | -45.8% (active) | -83.3% (active) | 0.816% (active) | -50.9% (active) | -7.54% (active) | 64.4% | 10.7% | 10.3% | –
CSc1cc(SC)ncn1 | 107% | 94.4% | 86.7% | 94% | 107% | 106% | 98.8% | 94% | 105% | 98.2%
O=c1c2ccccc2nc(SCCN2CCCCC2)n1CCc1ccccc1 | 70.7% | 81.5% | 57.2% | 97.2% | 102% | 73.9% | 83.1% | – | – | –
COc1ccc2c(c1)C(=O)c1c-2c(OCCN2CCCCC2)nc2ccc(OC)cc12 | 39.6% | 20% | -6.08% (active) | 41.1% | 9.5% (active) | -11.5% (active) | 53.7% | 14.3% | 8.36% (active) | –
COc1ccc2c(c1)N(CCO)C1=C(C(=O)OC1)C2c1ccc(OC)c(OC)c1 (stereo not drawn) | 67% | 60.8% | 60.9% | 59.3% | 43.7% | 52.3% | 14.9% | 34.2% | 43.4% | 21%
CC(C)C[C@H](NC(=O)[C@H](Cc1cccc2ccccc12)NS(=O)(=O)c1cccc2cccnc12)B(O)O | 6.76% (active) | 8.75% (active) | -80.2% (active) | -60.2% (active) | -3.75% (active) | -20.7% (active) | -36.4% (active) | -18.8% (active) | 1.17% (active) | 2.44% (active)
CC[C@H]1CCC/C=C/[C@@H]2C[C@H](O)C[C@H]2[C@H](O)/C=C/C(=O)O1 | -1.36% (active) | 3.46% (active) | -9.94% (active) | -48% (active) | 0.373% (active) | -0.599% (active) | -45.3% (active) | 7.71% (active) | 0.81% (active) | –
NC1=NC(=O)C(c2ccccc2)(c2ccccc2)S1 | 107% | 106% | 73.9% | 100% | 107% | 114% | 106% | 97.1% | 97.5% | 94.8%
C[N+](C)(C)c1ncnc2nc[nH]c12 | 89.1% | 108% | 84% | 103% | 91.1% | 83% | 98.3% | 102% | 98.6% | 78.4%
O=C(CNC(=O)OCc1ccccc1)NCC(=O)Oc1ccc([N+](=O)[O-])cc1 | 101% | 112% | 86.4% | 90.3% | 105% | 101% | 85% | 109% | 99.7% | –
COc1cc(C)ccc1C(=O)c1ccc(C)cc1OC | 31.2% | 43.2% | 31.4% | 38.3% | 60.8% | 23.4% | -4.5% (active) | 14.4% | 32.3% | –
CC/C(=N\N=C(/CC)c1ccc(Br)cc1)c1ccc(Br)cc1 | 90.6% | 96% | 92.6% | 111% | 94.4% | 99.3% | 103% | 105% | 105% | 96.9%
COc1ccc(/C(=C2\O[C@@H]([C@H]3COC(C)(C)O3)[C@H]3OC(C)(C)O[C@@H]23)c2cc(OC)c(OC)c(OC)c2)cc1O | 90.2% | 57.7% | 49.1% | 109% | 44.7% | 93% | 63.3% | 47.9% | 59.9% | 25.4%
c1ccc(C(NC2CC3CCC2C3)c2ccccc2)cc1 (stereo not drawn) | 96.8% | 94% | 65% | 95.9% | 98.9% | 87.7% | 116% | 87.6% | 94% | 90.2%
CN1CCCNc2c(c(=O)c2=O)NCCCN(C)CCCNc2c(c(=O)c2=O)NCCCN(C)CCCNc2c(c(=O)c2=O)NCCCN(C)CCCNc2c(c(=O)c2=O)NCCCN(C)CCCNc2c(c(=O)c2=O)NCCCN(C)CCCNc2c(c(=O)c2=O)NCCCN(C)CCCNc2c(c(=O)c2=O)NCCC1 | 61.7% | 33.3% | 17.2% | 27.1% | 43.3% | 54.1% | 72.5% | – | – | –
